We go through 102 compounds from ChEMBL document CHEMBL3988442, “University of Dundee, Small-Polar-MMV Screening Library” (2021).

Among all 48,000 compounds or so, about 13,000 (27%) showed an effect of 50% or more. This is one part of the list.

This test relates to Wolbachia pipientis. In words: Anti-Wolbachia Cell-Based Screen. As to conditions: 5 µM. In kind it is functional. Further details: scale not given: in the data most compounds retested in dose-response had high values.
Take `CCOCCOC(C)C(=O)Nc1ccc2c(ccn2CC)c1` (configuration not stated): the “Percent Effect” value is -1.618%.

For `CC(C)S(=O)(=O)c1nnc(CCNC(=O)OC(C)(C)C)o1`, the “Percent Effect” value is 16.12%. The same measure for `CCNC(=O)NC(C)(C)C(=O)NCCc1csc2ccccc12`: 9.687%.

Consider `Cc1cc(=O)n(C)cc1NC(=O)Cc1cccc(F)c1`, for which the “Percent Effect” value is reported as -4.709%. The same measure for `Cc1c(Cl)cccc1NC(=O)CN(Cc1cccnc1)C(C)C`: -4.468%. `O=C(CN(Cc1cccs1)C1CCS(=O)(=O)C1)NCC1CCCCC1` (configuration not stated): the “Percent Effect” value came out at 2.941%.

For the compound `COCC(O)CN1CCC(NC(=O)c2cscc2C)CC1` (configuration not stated), the “Percent Effect” value is given as -6.433%.

With `Cc1nonc1CC(=O)N1CCC2(CCCN(C3CCOCC3)C2=O)C1` (configuration not stated), the “Percent Effect” value was determined as 111.8%.

Consider `O=C(Cc1cccs1)N1CCOC(c2cccc(O)c2)C1` (configuration not stated), for which the “Percent Effect” value is -7.888%.

For `Cc1cccc(CNC2CCN(CCc3ccncc3)CC2)c1C`, the “Percent Effect” value is -28.44%. `CNc1cc(C)nc(NCc2cc(C)cc3c(C)c(C)[nH]c23)n1`: the “Percent Effect” value was 13.77%. The same measure for `COCCN1CC[C@]2(CN(C(=O)c3ccc[nH]3)C[C@H]2C)C1=O`: 91.74%; for `O=C(c1ccoc1)N1Cc2cnn(CC3CC3)c2C(COCC2CC2)C1` (configuration not stated): 83.82%; for `CCN1CCN(C(=O)Cn2nc(C(F)(F)F)c(Br)c2C2CC2)CC1`: 81.51%. In the case of `Cn1c(CNc2c(F)cccc2-n2cccn2)cc(=O)n(C)c1=O` it was -1.066%; in that of `Cc1nc(C2CCCN(C(=O)Cn3ccccc3=O)C2)no1` (configuration not stated), -7.453%. The same measure for `O=C(Nc1cc(F)ccc1OCC1CCCO1)c1ccoc1` (configuration not stated): -0.8662%. In the case of `COCCCN(Cc1cnc(-c2ccccn2)nc1)C1CCN(C)CC1`, the “Percent Effect” value came to 120.4%. In the case of `COc1cc(N2CCC3(CCCN3Cc3ccn(C)n3)CC2)ncn1.O=C(O)C(F)(F)F` it was -11.95%; in that of `CC(C)(C)c1nc(CN2CCCC2c2nnc3ccccn23)no1` (configuration not stated), 104.6%; in that of `N#Cc1ccc(CN(CC(N)=O)C2CCCC2)c(Br)c1`, -1.736%. In the case of `Cc1noc(C)c1CN1C[C@@H](C(=O)O)[C@H](c2ccccc2)C1`, the “Percent Effect” value is -10.93%. The same measure for `CC(C)c1cccc(-n2cc(O)c(C(N)=O)n2)c1`: -1.55%. In the case of `CNC(=O)[C@@H]1COC[C@H]2CN(C(=O)c3ccc(C)c(C)c3)C[C@H]21` it was -0.6496%; in that of `CC(=O)N1CCC(C(=O)NCCN2CCCCC2)CC1`, 12.8%; in that of `Cn1cnc2c1C(COCC1CC1)CN(C(=O)Cc1ccsc1)C2.O=C(O)C(F)(F)F` (configuration not stated), 12.67%. The same measure for `CCN(Cc1ccoc1)Cc1nc(COC)no1`: -32.73%; for `CC(C(=O)N1CCOCC1)S(=O)(=O)Cc1nc(C(C)(C)C)no1` (configuration not stated): -2.634%; for `O=c1n(CC2CCCO2)nc(CC2CCNCC2)n1-c1ccccc1` (configuration not stated): -2.06%. For `O=C(Nc1ccc(CC(=O)N2CCSCC2)cc1)NC1CC1`, the “Percent Effect” value is recorded as 1.128%. With `CCc1ocnc1C(=O)N1CCOC(c2nc(C(C)C)n[nH]2)C1` (configuration not stated), the “Percent Effect” value is given as 114.1%. Take `Cn1cc2c(n1)C(CNCC1CCOCC1)OCC2.O=C(O)C(F)(F)F.O=C(O)C(F)(F)F` (configuration not stated): the “Percent Effect” value worked out at 10.93%.

On to `CN(Cc1cc(F)ccc1F)CC(C)(CO)CO`, for which the “Percent Effect” value was 17.08%. The same measure for `O=C1CCN(C(=O)NCCc2c[nH]c3ccc(Cl)cc23)CCN1`: 98.23%; for `CCN1CC2(CC1=O)CN(C(=O)c1ccco1)CCN(C(=O)N(C)C)C2` (configuration not stated): -10.83%. The same measure for `Cc1cnc(C(=O)N2CCC3(CC2)C(=O)NCCN3CC(C)C)cn1`: 4.389%; for `Cc1noc(C)c1CC(=O)N1CC[C@@](C)(O)[C@H](Oc2ccccc2)C1`: 138.5%; for `CC1CCN(CCNC(=O)c2ccccc2N2CCOCC2)CC1`: -0.8532%. The same measure for `Cc1cnc(CN2CCCCC2c2nc(-c3ccccc3)no2)cn1` (configuration not stated): 19.76%. Take `O=S(=O)(Cc1ccccc1)NCc1ccnc(O)c1`: the “Percent Effect” value is reported as -8.436%.

Regarding `CCN(CC)C(=O)CCNC(=O)c1c[nH]c2ccc(OC)cc12`, the “Percent Effect” value is 24.42%. The same measure for `O=C1CCNc2ccc(F)cc2CN1Cc1ccco1`: 96.92%.

`NC(=O)c1cc(C2CCCN(CCc3ccc4c(c3)CCO4)C2)n[nH]1` (configuration not stated): the “Percent Effect” value was 94.15%. The same measure for `Cc1occc1C(=O)NCC(=O)NCCOc1cccc(Cl)c1`: 23.6%; for `Oc1cccc(-c2cc(C3CCN(Cc4cncnc4)C3)ccn2)c1` (configuration not stated): -2.47%; for `CCOC(=O)COC1CCN(C(C)=O)CC(=O)N(C)c2ccccc21` (configuration not stated): 107.2%.

For `COc1c(C(=O)NC(C)CC(=O)c2cccs2)c(C)nn1C` (configuration not stated), the “Percent Effect” value was 88.78%. In the case of `COC(=O)[C@H]1CN(S(C)(=O)=O)CCN1S(C)(=O)=O` it was -6.679%; in that of `Cc1ccc(S(=O)(=O)NC2CCC(=O)NC2)cc1Br` (configuration not stated), -11.56%. In the case of `NC(=O)CCC1CCCN(c2ccc3c(Cl)ccnc3c2F)C1` (configuration not stated) it was -4.467%. In the case of `COc1ccc(F)cc1C(=O)N1C[C@H]2C[C@H](OC)C[C@H]2C1`, the “Percent Effect” value is 117.3%. With `CN1CCOC(C(=O)Nc2nnc(Cc3ccc(F)cc3)[nH]2)C1` (configuration not stated), the “Percent Effect” value is -0.8523%. In the case of `CC(=O)N1CCc2[nH]cnc2C12CCN(CC1CCOC1)CC2` (configuration not stated) it was -0.2967%.

Consider `Cc1ncc(CN)c(-c2cn(C)c3ccccc23)n1`, for which the “Percent Effect” value was found to be 142.3%. In the case of `Cc1nc(CN2CCN(C(=O)c3sccc3C)CC2)cs1` it was 154.8%; in that of `Cc1cc(C)n(CC2CN(CC(=O)Nc3c(C)n[nH]c3C)CCO2)n1` (configuration not stated), -5.671%; in that of `CC(C)Cc1noc(-c2ccc(NCc3noc(C(C)C)n3)nc2)n1`, 13.03%. In the case of `COc1ccc(Cl)cc1C(=O)N(C)Cc1cc(C)on1` it was -1.731%; in that of `O=C(O)C(F)(F)F.c1cc(C2CC2)n2cnc(C3CN(Cc4nccs4)CCO3)c2c1` (configuration not stated), 7.631%. In the case of `Cc1cccc(OCCC(=O)N2CCCN(CC(N)=O)CC2)c1C` it was -3.511%; in that of `COc1cccc(COC(C)C(=O)N(C)Cc2nnc3n2CCC3)c1` (configuration not stated), -2.392%; in that of `CCc1nccn1-c1cncc(C2CCCN2Cc2ccccn2)n1` (configuration not stated), 112.2%.

For `COCCCC1CCCCN1Cc1cn2cc(C)ccc2n1` (configuration not stated), the “Percent Effect” value was found to be 95.19%. The same measure for `COCC(=O)N1CCC(C)(c2cc(O)[nH]n2)CC1`: 115.4%. In the case of `Cc1nnc2n1CCN(C(C(=O)NC1CC1)c1ccccc1)C2` (configuration not stated) it was -4.736%. In the case of `CN(C)CCn1c([C@@H]2CCCO2)cc2cccnc21.Cl` it was 90.46%. In the case of `CC(C)c1nc(-c2cc(C(=O)NCCN(C)C)c3ccccn23)cs1.O=C(O)C(F)(F)F`, the “Percent Effect” value came to -4.099%. The same measure for `CCCc1noc(CN2CCCC2c2ccsc2)n1` (configuration not stated): 1.014%; for `Cc1cc(=O)n(CC(=O)Nc2cccc(Cl)c2)nc1C`: -4.372%. The same measure for `O=C1CO[C@H](c2ccc(NS(=O)(=O)Cc3ccccc3)cc2)[C@@H](CO)N1`: -3.508%. In the case of `Cc1ccc(-c2ccnc(N3CCC4(CC3)CNC(=O)O4)n2)c(C)n1` it was 5.789%; in that of `CC(C)c1cc(C(=O)N2CCCN(CCCc3ccccc3)CC2)[nH]n1`, 0.07047%; in that of `Cc1cc(C2CCCN(C(=O)CN3CCN(C)CC3)C2)n[nH]1` (configuration not stated), 0.3099%. Regarding `CCOCC1CN(S(=O)(=O)Cc2ccccc2)Cc2nccn2C1` (configuration not stated), the “Percent Effect” value turned out to be 112.8%. The same measure for `CCOc1ccnc(N2CCN(C(=O)c3ccn(C)c(=O)c3)CC2)n1`: 88.48%; for `CCc1nc2c(c(NCc3nc(-c4cccnc4)no3)n1)CCNCC2`: -4.803%. In the case of `Cn1[nH]c(C2CC2)c(-c2ccc3c(c2)OCO3)c1=N` it was -0.9629%. The same measure for `CC1CN(C)CCN1C(=O)c1cnc2onc(CC(C)(C)C)c2c1` (configuration not stated): 4.024%; for `Cc1nc(CC(C)C)cc(C(=O)N2C[C@@H](CN(C)C)[C@@H](CO)C2)n1`: -9.006%.

Turning to `Cn1c(CN2CCCC2)nnc1C1CCCN(C(=O)CN2CCCC2)C1` (configuration not stated), the “Percent Effect” value is on record as -18.41%. The same measure for `CC(C)C(C(=O)N1CCCN(Cc2nccn2C)CC1)N1CCCC1` (configuration not stated): 74.16%; for `CC[C@@H](NC(C)=O)C(=O)NCc1cccnc1Oc1ccccc1OC`: 5.567%. The same measure for `CCOCC(O)CN1CCN(C(=O)c2cc(C)ccc2F)CC1` (configuration not stated): 114.4%. On to `COc1cccc(OCC(=O)N(C)c2cccnc2N(C)C)c1`, for which the “Percent Effect” value was found to be 85.27%. The same measure for `Cc1cnc(NCC(C)(C)N2CCN(C)CC2)nc1`: -0.3057%; for `CN(C)CCCNC(=O)C(c1cccc(F)c1)N(C)C` (configuration not stated): 6.227%.

Regarding `Cc1cc(-c2cc(N)c(=O)n(CC(=O)N3CCCC(C)C3)n2)c(C)o1` (configuration not stated), the “Percent Effect” value was determined as 135.5%.

Turning to `CC(CN1CCOCC1)NC1CCN(Cc2cccc(O)c2)CC1` (configuration not stated), the “Percent Effect” value is -2.88%. In the case of `O=C1CCc2cc(NC(=O)N3CCCN(Cc4cccs4)CC3)ccc21` it was 4.237%; in that of `COc1ccnc(N2CCCN(c3nc(C4CC4)ns3)CC2)n1`, 2.276%; in that of `O=C1CCC(c2ccccc2)(c2ccccc2)CN1CCO`, -6.27%. The same measure for `CC(C)c1nnc(NCCS(C)(=O)=O)s1`: -6.765%; for `CCCN1CCC(c2nc3ccc(-c4cccc(OC)c4)cn3n2)CC1.O=C(O)C(F)(F)F`: 95.04%; for `O=c1cc(Cn2cncn2)nc2n1CCCN(CC1CC1)C2`: -9.621%. The same measure for `CS(=O)(=O)NC[C@H]1OC[C@@H]2CCN(C(=O)c3cccnc3)C[C@@H]21`: -2.955%; for `Cc1ncncc1C(=O)N1CCCC(n2ccnc2C)C1` (configuration not stated): 90.56%; for `CCN1C(=O)C(c2ccccc2)CC12CCN(S(C)(=O)=O)CC2` (configuration not stated): -8.52%.

With `CCN(CC1CN(Cc2ncc(C)o2)CCO1)c1cccnn1` (configuration not stated), the “Percent Effect” value was found to be 0.3637%. The same measure for `Cn1cccc1C(=O)Nc1cc(F)ccc1OCC1CCCO1` (configuration not stated): -3.687%. The same measure for `COc1ccccc1OCC(=O)Nc1ncccc1C`: -10%. For the compound `Cc1nc(C)c(C(=O)N2Cc3ccccc3OCC2Cn2ccnc2)o1` (configuration not stated), the “Percent Effect” value is reported as -31.31%. In the case of `Cc1noc(C)c1CN1CCC2(CC1)NC(=O)CC2c1ccccc1.O=C(O)C(F)(F)F` (configuration not stated) it was 92.37%.
